# Assay results as given in PubChem BioAssay (Tox21).
# Inconclusive results are not listed. Where a call stands in place of a potency, no number is given. Calls of active or inactive are those of the source. Unless noted, calls come from the whole dose curve.
# Assays:
# [1] = Nuclear factor erythroid 2-related factor 2/antioxidant responsive element (Nrf2/ARE) small molecule agonists: qHTS cell viability counter screen in human keratinocytes (AID 1919968; active = well fitted curve in the direction sought with a large enough effect in the repeat runs; an effect the other way counts as inactive or inconclusive; note: nearly all actives have a fitted effect of over 55% in size; note: potency is the fitted concentration of half-maximal effect)
# Procedure, shortened: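 After a 5 h attachment period, ARE-reporter keratinocytes were dosed with compounds in DMSO and then cultured 23 h at 37 C. Cell viability came from CellTiter-Fluor signal read after a further 1 h.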
# [2] = Nuclear factor erythroid 2-related factor 2/antioxidant responsive element (Nrf2/ARE) small molecule agonists: luciferase reporter gene qHTS assay in human keratinocytes (AID 1919969); note: nearly all actives have a fitted effect of over 35% in size
# [3] = molecular target: KiSS-1 receptor (Homo sapiens) (UniProt Q969F8); assay: Human kisspeptin (KISS1R) small molecule agonists, calcium flux assay in KISS1R-HEK293 cells (AID 1920064; active = well fitted curve in the direction sought with a large enough effect in the repeat runs; an effect the other way counts as inactive or inconclusive; note: potency is the fitted concentration of half-maximal effect)
# Procedure, shortened: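 Kinetic calcium assay, 1 s sampling over 3 min at Ex/Em 480/540, in HEK293 cells engineered with human KISS1R; compounds delivered in DMSO after 1 h dye loading.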
# [4] = p53 small molecule agonists, cell-based qHTS assay with human liver microsomes (AID 1963577);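 note: p53 response element beta-lactamase reporter cells with liver microsomes plus NADPH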
# Procedure, shortened: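 16 h, 37 C exposure of p53RE-bla cells to compounds with human liver microsomes and NADPH (0.5 mg/mL final each); detection via LiveBLAzer mixture, 2 h dark at room temperature.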
# [5] = p53 small molecule agonists, cell-based qHTS assay with rat liver microsomes (AID 1963578)
# Procedure, shortened: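 With rat liver microsomes and NADPH present (0.5 mg/mL final each), p53RE-bla cells are treated with compound for 16 h at 37 C. LiveBLAzer detection mixture is then applied for 2 h at room temperature in the dark.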
# [6] = p53 small molecule agonists, cell-based qHTS assay with human liver microsomes: qHTS cell viability counter screen (AID 1963579); note: nearly all actives have a fitted effect of over 45% in size; note: potency is the fitted concentration of half-maximal effect
# Procedure, shortened: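 In this multiplexed counter screen, the reporter plates were subsequently treated with CellTiter-Glo so that cell viability, reflected by luminescence, could be recorded for p53RE-bla cells dosed 16 h with compounds under microsomal activation (HLM and NADPH).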
# [7] = p53 small molecule agonists, cell-based qHTS assay with rat liver microsomes: qHTS cell viability counter screen (AID 1963580); note: nearly all actives have a fitted effect of over 45% in size
# Procedure, shortened: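 p53RE-bla HCT-116 cells were exposed 16 h at 37 C to compounds with rat liver microsomes (0.5 mg/mL) and NADPH (0.5 mg/mL). Viability was measured in the same wells as ATP content by CellTiter-Glo luminescence.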
# [8] = p53 small molecule agonists, cell-based qHTS assay: qHTS cell viability counter screen (AID 1963581); note: nearly all actives have a fitted effect of over 45% in size; note: potency is the fitted concentration of half-maximal effect
# Procedure, shortened: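 Following 5 h attachment, HCT-116 p53RE-bla cells took up compound for 16 h at 37 C; the reporter was read with B/G FRET substrate (2 h RT), and viability then via CellTiter-Glo ATP luminescence.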
# [9] = p53 small molecule agonists, cell-based qHTS assay (AID 1963582; active = well fitted activation curve with a large enough effect in the signal ratio in the repeat runs, not every such curve was filed as active; the % refers to the signal ratio)
# Procedure, shortened: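 In this cell-based concentration-response screen, a p53 response element drives beta-lactamase; cells received DMSO-borne compounds after 5 h culture and were incubated a further 16 h before FRET substrate development.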
# [10] = molecular target: 5-hydroxytryptamine receptor 2A (Homo sapiens) (UniProt P28223); assay: 5-hydroxytryptamine receptor 2A (HTR2A) small molecule antagonists, cell-based qHTS assay (AID 1963586); note: nearly all actives have a fitted effect of over 45% in size
# Procedure, shortened: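 Antagonist-mode intracellular calcium assay: DOI (4 nM) added after 5 min compound pre-incubation at room temperature to dye-loaded HTR2A-CHO cells. Fluorescence followed for 3 min, sampled every second.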
# [11] = molecular target: 5-hydroxytryptamine receptor 2A (Homo sapiens) (UniProt P28223); assay: 5-hydroxytryptamine receptor 2A (HTR2A) small molecule agonists, cell-based qHTS assay (AID 1963587); note: nearly all actives have a fitted effect of over 30% in size; note: potency is the fitted concentration of half-maximal effect
# Procedure, shortened: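 CHO cells stably expressing human HTR2A, plated 18 h, loaded with calcium dye 1 h at 37 C. Agonist mode: compounds added and intracellular calcium fluorescence recorded kinetically for 2 min at 1 sec intervals.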
# [12] = molecular target: Muscarinic acetylcholine receptor M1 (Homo sapiens) (UniProt P11229); assay: Cholinergic receptor muscarinic 1 (CHRM1) small molecule antagonists, cell-based qHTS assay (AID 1963588); note: nearly all actives have a fitted effect of over 40% in size
# Procedure, shortened: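 CHRM1-CHO calcium-flux assay, antagonist mode. Cells were seeded 18 h, dye-loaded 1 h at 37 C and given compound for 5 min at RT, then acetylcholine was added at 50nM. FDSS fluorescence was read 3 min; 15 concentrations, three runs.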
# [13] = molecular target: Muscarinic acetylcholine receptor M1 (Homo sapiens) (UniProt P11229); assay: Cholinergic receptor muscarinic 1 (CHRM1) small molecule agonists, cell-based qHTS assay (AID 1963589); note: nearly all actives have a fitted effect of over 35% in size; note: potency is the fitted concentration of half-maximal effect
# Procedure, shortened: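 Measures agonist-induced intracellular calcium rise. Stable human CHRM1 CHO line, 1 h dye load at 37 C, compounds from DMSO, kinetic fluorescence read.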
# [14] = cAMP Responsive Elements (CRE) small molecule agonists, cell-based qHTS assay (AID 1963590)
# Procedure, shortened: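 A CRE-responsive beta-lactamase reporter in HEK 293T cells was used. Treatment ran 3 h at 37 C; detection used LiveBLAzer B/G FRET substrate for 2 h at room temperature.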
# [15] = cAMP Responsive Elements (CRE) small molecule antagonists, cell-based qHTS assay (AID 1963591; active = well fitted inhibition curve with a large enough effect in the signal ratio in the repeat runs, not every such curve was filed as active; the % refers to the signal ratio)
# Procedure, shortened: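 HEK293T cells carrying a CRE-driven beta-lactamase reporter receive compound and NKH477 (0.25 uM final) for 3 h. Fluorescence from LiveBLAzer B/G FRET substrate is read after 2 h at room temperature.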
# [16] = molecular target: Beta-2 adrenergic receptor (Homo sapiens) (UniProt P07550); assay: Adrenergic beta2 receptor (ADRB2) small molecule antagonists, cell-based qHTS assay (AID 1963592); note: series mostly up to about 92 µM; nearly all actives have a fitted effect of over 50% in size
# Procedure, shortened: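 Cells (CHO, stable ADRB2 overexpression) incubated 18-20hr at 37C; compounds added from DMSO; agonist mix (1nM isoproterenol, 100uM IBMX, 25uM Ro-20-1724) added; 0.5hr RT; d2-cAMP and anti-cAMP-cryptate added; 1hr RT; 665/615 nm read.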
# [17] = molecular target: D(2) dopamine receptor (Homo sapiens) (UniProt P14416); assay: Dopamine D2 receptor (DRD2) small molecule agonists, cell-based qHTS assay (AID 1963594); note: nearly all actives have a fitted effect of over 35% in size
# Procedure, shortened: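 HEK293 cells stably expressing human DRD2, pre-treated with PDE inhibitor Ro20-1724 (0.1 mM final) and compound 10 min at room temperature, then stimulated with NKH477 (200nM […]) for 30 min. cAMP read by HTRF (665/620 nm).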
# [18] = molecular target: D(2) dopamine receptor (Homo sapiens) (UniProt P14416); assay: Dopamine D2 receptor (DRD2) small molecule antagonists, cell-based qHTS assay (AID 1963595; active = well fitted inhibition curve with a large enough effect in the signal ratio in the repeat runs, with a control signal flat; the % refers to the signal ratio; note: potency is the fitted concentration of half-maximal effect)
# Procedure, shortened: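 HTRF cAMP read-out at 665 and 620 nm emission (340 nm excitation). Antagonist mode: compounds were tested against 12 nM quinpirole in DRD2-HEK293 cells, with 200 nM NKH477 raising cAMP and 0.1 mM Ro20-1724 blocking its breakdown.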
# [19] = G protein-coupled receptor (GPCR) small molecule agonists, calcium flux assay: HEK293 wild type cell line counter screen (AID 1920065)
# Procedure, shortened: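 Calcium-sensitive dye, loaded 1 h at 37 C into cells cultured 18 h, reports compound-evoked calcium release as fluorescence (Ex/Em 480/540), measured over 3 min. Agonist mode; 15-point titrations, triplicate.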
# [20] = molecular target: Beta-2 adrenergic receptor (Homo sapiens) (UniProt P07550); assay: Adrenergic beta2 receptor (ADRB2) small molecule agonists, cell-based qHTS assay (AID 1963593);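 note: CHO cells stably overexpressing human ADRB2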
# Procedure, shortened: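 CHO cells stably over-expressing ADRB2 were plated overnight at 37C, then dosed with compounds plus a stimulation mix containing 100uM IBMX and 25uM Ro-20-1724 for 0.5hr at room temperature. cAMP was measured by HTRF competition, 1hr.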
# Muscarinic acetylcholine receptor M1 (Homo sapiens), sequence (P11229 whole entry, looked up): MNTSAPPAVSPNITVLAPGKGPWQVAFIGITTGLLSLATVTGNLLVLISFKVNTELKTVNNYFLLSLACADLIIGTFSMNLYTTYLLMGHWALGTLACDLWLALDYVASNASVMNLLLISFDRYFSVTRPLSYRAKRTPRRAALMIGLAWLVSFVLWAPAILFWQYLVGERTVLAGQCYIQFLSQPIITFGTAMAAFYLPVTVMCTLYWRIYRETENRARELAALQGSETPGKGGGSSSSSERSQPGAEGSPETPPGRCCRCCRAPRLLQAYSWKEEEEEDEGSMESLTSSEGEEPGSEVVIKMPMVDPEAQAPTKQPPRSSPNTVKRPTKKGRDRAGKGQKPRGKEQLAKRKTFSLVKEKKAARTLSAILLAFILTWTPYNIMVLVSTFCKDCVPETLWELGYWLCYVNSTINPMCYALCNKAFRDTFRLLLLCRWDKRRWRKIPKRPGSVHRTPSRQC
# D(2) dopamine receptor (Homo sapiens), sequence (P14416 whole entry, looked up): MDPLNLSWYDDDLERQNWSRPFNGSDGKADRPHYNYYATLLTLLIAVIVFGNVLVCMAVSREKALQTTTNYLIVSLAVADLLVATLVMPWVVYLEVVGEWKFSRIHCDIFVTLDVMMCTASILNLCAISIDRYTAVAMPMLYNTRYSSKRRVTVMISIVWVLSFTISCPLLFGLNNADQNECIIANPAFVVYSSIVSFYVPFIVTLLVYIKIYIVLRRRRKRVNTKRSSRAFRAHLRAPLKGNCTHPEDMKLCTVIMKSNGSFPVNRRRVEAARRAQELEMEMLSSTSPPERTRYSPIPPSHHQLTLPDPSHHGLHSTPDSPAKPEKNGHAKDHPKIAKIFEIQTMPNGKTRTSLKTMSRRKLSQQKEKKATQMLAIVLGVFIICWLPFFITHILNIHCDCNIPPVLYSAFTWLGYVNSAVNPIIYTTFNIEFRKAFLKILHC
# 5-hydroxytryptamine receptor 2A (Homo sapiens), sequence (P28223 whole entry, looked up): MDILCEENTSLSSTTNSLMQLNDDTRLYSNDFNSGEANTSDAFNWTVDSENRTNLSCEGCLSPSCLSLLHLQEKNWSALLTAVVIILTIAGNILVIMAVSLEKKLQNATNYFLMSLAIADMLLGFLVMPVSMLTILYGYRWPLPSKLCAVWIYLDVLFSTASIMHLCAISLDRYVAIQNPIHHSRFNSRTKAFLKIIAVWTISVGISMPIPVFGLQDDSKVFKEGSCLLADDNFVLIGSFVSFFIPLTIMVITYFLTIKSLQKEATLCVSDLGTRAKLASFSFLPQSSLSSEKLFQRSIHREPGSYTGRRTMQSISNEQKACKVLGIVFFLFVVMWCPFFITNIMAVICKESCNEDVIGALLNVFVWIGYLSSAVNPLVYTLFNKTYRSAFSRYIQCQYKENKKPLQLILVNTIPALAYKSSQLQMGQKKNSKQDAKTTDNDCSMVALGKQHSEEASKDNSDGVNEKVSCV
# KiSS-1 receptor (Homo sapiens), sequence (Q969F8 whole entry, looked up): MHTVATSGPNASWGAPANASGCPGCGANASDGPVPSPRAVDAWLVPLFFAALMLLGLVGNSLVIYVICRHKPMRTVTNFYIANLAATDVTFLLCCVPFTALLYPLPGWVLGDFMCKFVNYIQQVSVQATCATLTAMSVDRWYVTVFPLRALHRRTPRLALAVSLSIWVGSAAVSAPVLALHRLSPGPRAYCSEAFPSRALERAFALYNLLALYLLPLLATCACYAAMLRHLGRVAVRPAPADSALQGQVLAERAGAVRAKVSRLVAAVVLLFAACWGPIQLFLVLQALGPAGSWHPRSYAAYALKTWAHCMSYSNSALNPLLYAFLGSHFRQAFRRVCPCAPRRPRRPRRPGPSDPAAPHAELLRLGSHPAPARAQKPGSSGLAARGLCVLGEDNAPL
# Beta-2 adrenergic receptor (Homo sapiens), sequence (P07550 whole entry, looked up): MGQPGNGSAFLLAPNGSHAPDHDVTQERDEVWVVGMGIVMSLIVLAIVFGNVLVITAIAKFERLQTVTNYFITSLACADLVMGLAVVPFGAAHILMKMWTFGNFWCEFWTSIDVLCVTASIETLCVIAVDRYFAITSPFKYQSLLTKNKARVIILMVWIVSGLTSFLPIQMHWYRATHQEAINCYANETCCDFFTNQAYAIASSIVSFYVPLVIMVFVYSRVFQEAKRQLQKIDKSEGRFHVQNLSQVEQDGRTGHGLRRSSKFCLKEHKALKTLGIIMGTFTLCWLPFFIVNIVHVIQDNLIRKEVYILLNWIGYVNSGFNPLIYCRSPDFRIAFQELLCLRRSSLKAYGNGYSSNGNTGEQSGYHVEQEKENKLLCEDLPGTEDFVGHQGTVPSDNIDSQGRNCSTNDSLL
Compound,Potency [1],Potency [2],Potency [3],Potency [4],Potency [5],Potency [6],Potency [7],Potency [8],Potency [9],Potency [10],Potency [11],Potency [12],Potency [13],Potency [14],Potency [15],Potency [16],Potency [17],Potency [18],Potency [19],Potency [20]
CC(=O)NCCCS(=O)(=O)O,inactive,inactive,11.9 µM (active),inactive,inactive,inactive,inactive,inactive,inactive,inactive,18.9 µM (active),inactive,23.8 µM (active),inactive,inactive,inactive,inactive,inactive,–,–
CCCCCCCCCCCCSCCOCCO,inactive,inactive,inactive,–,–,inactive,inactive,inactive,–,inactive,–,inactive,0.0379 µM (active),inactive,inactive,inactive,inactive,inactive,inactive,inactive
CC/C(=C(\c1ccc(O)cc1)c1ccc(OCCN(C)C)cc1)c1ccccc1,30.7 µM (active),inactive,inactive,–,–,20.5 µM (active),–,20.5 µM (active),–,inactive,–,inactive,–,–,–,–,inactive,–,inactive,inactive
CN1CCC(=C2c3ccccc3CCc3cccnc32)CC1,inactive,inactive,inactive,–,–,inactive,inactive,inactive,–,–,inactive,–,inactive,inactive,inactive,inactive,inactive,29.8 µM (active),inactive,–
Cc1nc([N+](=O)[O-])cn1-c1ccc([N+](=O)[O-])cc1,inactive,inactive,inactive,–,–,inactive,inactive,inactive,–,inactive,inactive,inactive,inactive,inactive,–,inactive,inactive,inactive,inactive,inactive
CCCCCCCCCOC(=O)CCCCC(=O)OCCCCCCC,inactive,inactive,inactive,–,inactive,inactive,inactive,inactive,inactive,inactive,–,inactive,–,inactive,inactive,–,inactive,inactive,–,inactive
NC(=O)c1c(Cl)cccc1Cl,inactive,inactive,inactive,–,–,inactive,inactive,inactive,–,–,inactive,inactive,inactive,inactive,inactive,inactive,–,inactive,inactive,inactive
COCc1nnc(-c2ccc[n+]([O-])c2)n1-c1c(Cl)c(Cl)cc2[nH]c(=O)c(=O)[nH]c12,inactive,inactive,inactive,–,–,inactive,inactive,inactive,–,inactive,inactive,inactive,inactive,inactive,inactive,inactive,–,inactive,inactive,–
C[C@@H](O)[C@H]1C(=O)N2C(C(=O)O)=C(S[C@@H]3CN[C@H](CNS(N)(=O)=O)C3)[C@H](C)[C@H]12,inactive,inactive,inactive,–,–,inactive,inactive,inactive,–,inactive,inactive,–,inactive,–,–,–,inactive,inactive,inactive,–
